Screening data as filed in PubChem BioAssay.
Most compounds without a hit are left out; they make up all but 2.8% or so of the library.
SENP7 inh – blocks the human protease SENP7. Q9BQF6. recombinant SENP7, Z-RLRGG-aminoluciferin luminescence, 40 min. inhibition, % at 5 µM. hit rate 1.5% among 330,000. AID 434973;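 active = inhibition above about 50% at the single test dose, limit read from the data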;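 also: plate controls were DMSO with enzyme for no effect and no enzyme buffer wells for full effect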
Target sequence (Q9BQF6 706-1050 limits assumed): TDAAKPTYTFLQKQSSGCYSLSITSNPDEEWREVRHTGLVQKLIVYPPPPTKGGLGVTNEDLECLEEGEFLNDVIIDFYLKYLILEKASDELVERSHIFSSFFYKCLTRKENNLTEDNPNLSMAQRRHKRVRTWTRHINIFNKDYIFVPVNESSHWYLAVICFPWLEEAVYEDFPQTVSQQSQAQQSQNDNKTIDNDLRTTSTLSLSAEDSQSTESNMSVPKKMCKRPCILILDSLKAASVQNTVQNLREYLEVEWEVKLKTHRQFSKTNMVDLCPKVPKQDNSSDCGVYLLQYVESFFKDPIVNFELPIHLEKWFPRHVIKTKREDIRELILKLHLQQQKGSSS
SENP6 inh – blocks the human protease SENP6; Q9GZR1; Recombinant SENP6 catalytic domain, aminoluciferin luminescence; inhibition, % at 10 µM; hit rate 1.8% among 330,000;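 active = inhibition above about 50% at the single tested dose, limit read from the data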;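 also: plate controls were DMSO wells with enzyme for no effect and DMSO wells lacking enzyme for full effect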
SENP8 block-1 – blocks the human protease SENP8 | Q96LD8 | purified SENP8, Z-RLRGG-aminoluciferin cleavage, luminescence | inhibition, % at 10 µM | hit rate 1.2% among 330,000 | AID 2540; in the data active = inhibition above about 50%
Target sequence (Q96LD8 whole entry, looked up): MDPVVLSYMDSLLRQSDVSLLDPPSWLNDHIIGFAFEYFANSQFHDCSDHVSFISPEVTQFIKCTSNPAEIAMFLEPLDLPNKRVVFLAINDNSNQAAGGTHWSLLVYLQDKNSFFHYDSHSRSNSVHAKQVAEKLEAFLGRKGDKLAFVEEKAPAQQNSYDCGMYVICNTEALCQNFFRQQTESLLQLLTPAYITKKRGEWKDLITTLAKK
SENP8 block-2 – SENP8 (human) protease inhibition | recombinant SENP8, Nedd8 substrate fluorescence | Q96LD8 | inhibition, % at 20 µM | hit rate 0.64% among 360,000 | AID 602440; in the data active = inhibition mostly above about 40%, no sharp cut-off; inactive = mostly below about 27%
HSP90 inh – inhibitors of HSP90 luciferase refolding in rabbit reticulocyte lysate. luciferase refolding luminescence, 3 h. inhibition, % at 5.6 µM. hit rate 0.91% among 290,000;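 active = inhibition above the screen-wide mean plus 3 SD, computed separately per campaign, cut at about 16% in these data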;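 also: 0% = DMSO wells and 100% = 60 µM geldanamycin wells; inhibitors lower the luminescence because luciferase stays unfolded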
SENP8 inh conf – confirmation of human SENP8 protease inhibitors; shares compounds with SENP8 block-2; purified SENP8, Nedd8-AMC/pro-Nedd8 cleavage fluorescence, 30 min; inhibition, % at 25 µM; hit rate 15% among 1,400; in the data active = inhibition mostly above about 39%, no sharp cut-off; inactive = mostly below about 34%
* = called active by the depositor; . = no result given.

SMILES	SENP7 inh	SENP6 inh	SENP8 block-1	SENP8 block-2	HSP90 inh	SENP8 inh conf
COc1ccc(NC(=O)c2cc(-c3cc(Cl)ccc3OC)n[nH]2)cc1OC	.	.	.	22	.	.
Cc1oc2cc([N+](=O)[O-])c(O)c([N+](=O)[O-])c2c1C(=O)c1ccc(Cl)cc1	1	-9	2	42*	0	22
O=C(c1ccc(-c2ccccc2)cc1)c1ccc([N+](=O)[O-])cc1	-4	1	-6	.	7	.
O=[N+]([O-])c1ccc(/C=[N+](\[O-])CCO)o1	-2	7	5	45*	3	18
O=C(COC(=O)c1ccccn1)Nc1ncc(C(F)(F)F)cc1Cl	1	-14	23	14	5	.
CCc1nc2c(OCC=C(C)C)cccn2c1N(C)C(=O)c1ccc(OC)cc1	.	.	.	43*	.	-2
CCNc1nc(NCC)nc(OCC(=O)O)n1	3	-15	1	46*	0	21
CCC(CC)C(=O)N(C)c1c(C)nc2c(OCC=C(C)C)cccn12	.	.	.	40*	.	26
CC1=NN(c2nc(-c3ccc(Cl)cc3)cs2)C(=O)C1	9	37	-3	27	0	.
COc1ccc(Cc2nc(-c3ccccn3)no2)cc1	9	-8	-5	16	0	.
COc1ccc(CSc2nnnn2C)cc1[N+](=O)[O-]	9	-3	2	48*	-1	14
COc1ccc(-c2csc(CCN3N=C(C)CC3=O)n2)cc1	4	27	-4	59*	6	62*
O=[N+]([O-])c1ccc(N2CCCCC2)cc1NCCOc1ccccc1	-2	-3	-10	40*	1	20
Cc1cccc(N2C(=O)/C(=C\c3ccc(C(=O)O)cc3)c3ccccc3C2=O)c1	23	33	5	43*	1	-37
CC(C)C1NCCc2c1sc1ccccc21 (stereo not given)	0	4	-2	43*	.	-8
Cc1nc(-c2cc(-c3nc(-c4ccc(C(F)(F)F)cc4)no3)no2)cs1	0	-4	0	-3	0	.
Cc1ccc(S(=O)(=O)C2(C(=O)NC3CCCCC3)CC2)cc1	-1	-10	13	19	-1	.
O=C(Nc1cccc(Cl)c1)c1ccc(NCCCN2CCOCC2)c([N+](=O)[O-])c1	0	-6	-6	41*	-1	13
COc1ccc([C@H]2CC(=O)C=C(c3cccc(CO)c3)C2)cc1	-1	14	-2	12	.	.
COC(=O)c1ccc(COc2ccc(NC(C)=O)cc2)o1	11	-3	-5	5	0	.
OCCNCc1cc(Br)ccc1OCc1ccc(Cl)cc1Cl	.	.	.	42*	-1	11
Cc1ccc(S(=O)(=O)N2CCC(CN3C(=O)c4cccc5cccc(c45)C3=O)CC2)cc1	-3	-17	-7	-233	6	.
Cc1ccc(Sc2cc(NCCCO)c([N+](=O)[O-])c3nonc23)cc1	5	37	5	44*	5	48*
Cc1cc(C)c(C#N)c(SCc2nnc(-c3ccccc3[N+](=O)[O-])o2)n1	-6	-12	-3	9	-4	.
Cc1cc(=O)oc(C)c1C(=O)NCc1c(F)cc(F)cc1F	-11	-1	-12	2	2	.
SMILES	SENP7 inh	SENP6 inh	SENP8 block-1	SENP8 block-2	HSP90 inh	SENP8 inh conf
S=C(NCc1ccc(Cl)cc1)Nc1ccccc1Cl	5	-15	-4	7	-3	.
CCCC(=O)N1CCN(c2ccc(NC(=O)c3ccc([N+](=O)[O-])o3)cc2)CC1	.	.	.	54*	-1	46
CC(=O)Oc1ccc2c(c1)CCC1C2CCC2(C)C(OC(C)=O)CCC12 (stereo not given)	.	.	.	47*	.	6
O=C(CN1CCN(S(=O)(=O)N2CCOCC2)CC1)Nc1ccc(Cl)c(Cl)c1	5	-13	-8	10	3	.
CN(C)c1ccc(NC(=O)c2ccc(Cn3cc([N+](=O)[O-])cn3)cc2)cc1	2	-10	7	44*	-3	39
O=C(N/N=C/C(Cl)=C/c1ccccc1)c1ccncc1	-1	4	-2	-5	1	.
NC(=O)CC(NC(=O)c1ccccc1)c1ccc(NC2CCCC2)c([N+](=O)[O-])c1 (stereo not given)	3	3	4	41*	.	24
CCc1nnc(NC(=O)C2CC(=O)N(C3CCCCC3)C2)s1 (stereo not given)	-12	-16	-8	3	-1	.
CS(=O)(=O)c1ccc2nc(NC(=O)c3cc([N+](=O)[O-])cc([N+](=O)[O-])c3)sc2c1	3	17	26	8	3	.
CCc1cccc2c1Sc1ccccc1CC2N1CCNCC1 (stereo not given)	12	-36	-11	44*	.	14
CCC(CC)=NNc1ccc(S(N)(=O)=O)cc1[N+](=O)[O-]	-2	9	6	47*	0	9
CC(C)(C)NC(=O)NC(=O)C[n+]1ccc(Cc2ccc([N+](=O)[O-])cc2)cc1	7	15	10	50*	13	17
Cc1ccc(-c2nn(C)c(=O)c3ccccc23)cc1S(=O)(=O)N1CCOCC1	4	-12	-1	11	3	.
CCCCN(C(=O)Cc1cccs1)c1nnc(-c2cccnc2)s1	5	9	-9	-8	-4	.
O=C(C1CCN(S(=O)(=O)c2cnc[nH]2)CC1)N1CCc2ccccc2C1	0	-3	-1	42*	2	34
COc1ccc(C2=NN(c3ccccc3)C(c3ccc(OC)c(OC)c3)C2)cc1 (stereo not given)	-13	21	-2	-304	4	.
COc1cc(/C=N/NC(=O)C2=NNC(=O)C2C)ccc1O (stereo not given)	17	-16	-2	20	-2	.
CC(C)NC(=O)N(C)C[C@H]1Oc2c(NC(=O)Cc3ccccc3)cccc2C(=O)N([C@H](C)CO)C[C@@H]1C	8	-7	-6	6	.	.
CC(C)(C)c1nnc(NC(=S)Nc2ccccc2)s1	-11	32	-2	6	-3	.
O=c1c(N2CCOCC2)nsnc1N1CCOCC1	1	4	-6	49*	0	25
O=C(CCCn1c(=O)oc2ccccc21)N1CCc2ccccc2C1	0	-3	-7	48*	-1	78*
Cc1ccc2nc(/C(C#N)=C/c3ccccc3C(=O)O)[nH]c2c1	4	2	-1	-410	1	.
COc1cc(CC(=O)OCC(=O)Nc2cc([N+](=O)[O-])ccc2Cl)cc(OC)c1OC	8	-6	-1	40*	3	8
